# Sfp inh: inhibitors of Bacillus subtilis Sfp phosphopantetheinyl transferase. Q9F4F7. Biochemical Sfp PPTase activity, qHTS. Potency, µM, without a hit: largest response in the series, negative = inhibition, hits mostly inhibitors. hit rate 3.5% among 310,000;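 further: the enzyme is Sfp with the accession as filed and its product quenches rhodamine fluorescence; 0% = enzyme reaction without inhibitor and -100% = no enzyme wells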
#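 Buffer: 50 mM Hepes-Na pH 7.6, 10 mM MgCl2, 0.01% Nonidet P-40, 0.01% BSA. Enzyme 15 nM, pre-exposed to compound 15 min; substrates then added and fluorescence change tracked over 30 min.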
# Tau fluor cs: counter-screen for tau fibril formation inhibitors. tau K18 P301L Alexa594 fluorescence, heparin fibrillization. Potency, µM (series often up to 57.7 µM), without a hit: at the top dose activity change, negative = decrease. hit rate 0.93% among 280,000; further: on the % scale 0 is the no-effect control and ±100 the full control effect; nearly all actives have a fitted effect of over 55% in size
#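 Human tau K18 P301L (15 uM unlabeled, 0.24 uM Alexa 594-labeled) in 100 mM sodium acetate pH 7 with 20 uM heparin, 6 hr at 37 C. ThT 30 uM added, 1 hr ambient; Alexa 594 FP and total fluorescence read at 555/632 nm.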
# PLK1 PBD block: inhibitors of human PLK1 polo-box domain binding | P53350 | Plk1 PBD binding of FITC phosphopeptide, fluorescence polarization | Potency, µM, for the others: max response, negative = inhibition, hits mostly inhibitors | hit rate 2.8% among 360,000; further: series mostly up to about 57 µM; on the % scale 0 is the no-effect control and ±100 the full control effect; nearly all actives have a fitted effect of over 65% in size
# VDR inh: vitamin D3 receptor (human) inhibition | Potency, µM, for the others: max response, negative = inhibition, hits mostly inhibitors | hit rate 0.93% among 400,000 | P11473 | VDR-SRC2-3 peptide fluorescence polarization, 2 h; further: on the % scale 0 is the no-effect control and ±100 the full control effect
# Target sequence (P11473 whole entry, looked up): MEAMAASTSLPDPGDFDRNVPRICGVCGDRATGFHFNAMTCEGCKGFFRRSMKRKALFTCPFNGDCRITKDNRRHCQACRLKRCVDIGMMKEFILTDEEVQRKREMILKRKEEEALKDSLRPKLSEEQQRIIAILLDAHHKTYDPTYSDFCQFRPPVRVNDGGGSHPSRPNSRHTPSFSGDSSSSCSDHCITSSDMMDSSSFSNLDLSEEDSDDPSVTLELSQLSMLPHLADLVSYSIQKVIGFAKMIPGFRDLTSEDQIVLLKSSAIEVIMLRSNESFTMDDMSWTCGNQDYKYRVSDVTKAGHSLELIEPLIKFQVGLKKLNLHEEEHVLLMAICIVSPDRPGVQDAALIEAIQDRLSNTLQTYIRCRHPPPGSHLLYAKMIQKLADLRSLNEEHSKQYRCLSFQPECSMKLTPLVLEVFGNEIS
#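 Fluorescence polarization assay of small-molecule disruption of VDR binding to coregulator peptide SRC2-3. Compounds and controls pin-transferred, then read after 2 h incubation at ambient room temperature.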
# Tau fibril FP: inhibitors of human tau fibril formation. hit rate 0.39% among 280,000. Potency, µM (highest dose often 57.7 µM), without a hit: at the top dose activity, negative = inhibition, actives largely listed as inhibitors. K18 P301L tau heparin fibrillization, Alexa594 FP, 6 h. P10636; further: on the % scale 0 is the no-effect control and ±100 the full control effect; nearly all actives have a fitted effect of over 55% in size
# Target sequence (P10636 561-689 P618L limits assumed): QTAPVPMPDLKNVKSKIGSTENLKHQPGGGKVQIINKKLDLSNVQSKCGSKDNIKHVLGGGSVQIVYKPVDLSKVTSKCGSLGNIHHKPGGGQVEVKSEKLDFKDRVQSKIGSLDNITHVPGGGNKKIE
#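 Recombinant K18 P301L […], labeled with Alexa 594 at 0.24 uM over 15 uM unlabeled; heparin inducer 20 uM final; 37 C, 6 hr; FP endpoint.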
# Tau ThT inhib: inhibitors of human tau fibril formation, thioflavin T binding; hit rate 2.1% among 270,000; P10636; Potency, µM (series often up to 57.4 µM), for the others: at the top dose activity, negative = inhibition, actives largely listed as inhibitors; AID 1460; recombinant tau K18 P301L, heparin-induced fibrillization, ThT fluorescence; further: on the % scale 0 is the no-effect control and ±100 the full control effect; nearly all actives have a fitted effect of over 55% in size
#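 ThT emission at 510 nm, taken 1 hr after adding 30 uM dye, quantifies aggregates formed when 20 uM heparin acts on human tau K18 P301L for 6 hr at 37 C.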
# VDR confirm: confirmation of human vitamin D receptor inhibitors. shares compounds with VDR inh. VDR-coactivator inhibition assay, qHTS confirmation. Potency, µM, actives largely listed as inhibitors. hit rate 89% among 840. AID 602199
# VDR FP fluor: confirmation of human VDR-coactivator binding inhibitors, fluorescein label. hit rate 48% among 840. VDR-coactivator binding, fluorescein fluorescence polarization. AID 602200. Potency, µM (titrated, usually from 57.1 µM), for inactives: at the highest dose activity change, negative = inhibition, most hits filed as inhibitors. shares compounds with VDR inh
# VDR bla reporter: confirmation of human vitamin D receptor inhibitors in reporter cells. shares compounds with VDR inh. VDR beta-lactamase reporter cells, FRET ratio; cells co-treated with VDR agonist LG190178. Potency, µM (doses to about 46.1 µM), inactives show at the highest dose activity change, negative = inhibition, actives largely listed as inhibitors. hit rate 23% among 840. AID 602202; further: on the % scale 0 is the no-effect control and ±100 the full control effect
# VDR cytotox: counter-screen for vitamin D receptor inhibitors: cytotoxicity; shares compounds with VDR inh; cytotoxicity counter-screen, cell viability, qHTS; Potency, µM (top dose mostly 48.3 µM), for the others: at the top dose activity change, negative = cytotoxicity, actives largely listed as cytotoxic; hit rate 18% among 840; AID 602204;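 further: plate controls were DMSO for no effect and high-concentration cycloheximide for full effect; nearly all actives have a fitted effect of over 75% in size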
# An asterisk follows results filed as active; u = inconclusive; x = not tested or not shown; ! = repeats disagree; [ ] = another dose, or the depositor's remark. Compounds with a hit are over-represented: about 6% of the library has one in this group of screens. The call rests on the fitted dose curve; in most records, active means well fitted curve in the direction sought with a large enough effect; inconclusive means small, poorly fitted or top-dose-only effect, or another doubt; inactive means no such curve, though single readings can be large; an effect the other way counts as inactive or inconclusive. Potency means the concentration at half of the fitted maximal effect.
SMILES,Sfp inh,Tau fluor cs,PLK1 PBD block,VDR inh,Tau fibril FP,Tau ThT inhib,VDR confirm,VDR FP fluor,VDR bla reporter,VDR cytotox
CC1CC(C)(C)N2C(=O)C3(Nc4ccccc4S3)c3cccc1c32 (stereo not given),u,u,-26%,5%,-5%,u,x,x,x,x
O=C(/C=C/c1ccccc1F)c1cccc([N+](=O)[O-])c1,2.8µM*,u,u,13µM*,19%,u,2.5*,1.6µM*,26µM*,0%
Cc1ccc(C(=O)NC2(O)C(=O)c3ccccc3C2=O)cc1C,7%,-11%,-22%,10µM*,4µM*,x,u,u,13%,-1%
O=C(/C=C/c1ccc(Cl)cc1)c1ccc([N+](=O)[O-])o1,x,x,u,11µM*,x,x,1.3*,1µM*,7.3µM*,1%
CCc1c(C)sc2nc3c(C(=O)N4CCOCC4)cc(C(=O)c4cc(F)ccc4O)cn3c(=O)c12,u,-25%,5%,-10%,4%,u,x,x,x,x
C1COCCNCCOCCOCCOCCN1,5%,2%,-2%,u,-2%,-2%,x,x,x,x
N#CC(C#N)=NNc1ccc(S(=O)(=O)N2CCCCC2)cc1,15%,u,-24%,8.9µM*,8%,16µM*,6.7*,3.2µM*,-8%,u
CS(=O)(=O)c1sc(C#N)c2c1C(=O)CC(c1ccccc1)C2 (stereo not given),u,0%,5.3µM*,14µM*,4%,-2%,8.4*,u,15µM*,3.7µM*
O=C(Nc1ccc(Cl)c(Cl)c1)c1ccc(Cl)c(Cl)c1,2%,-27%,-5%,-11%,u,-7%,x,x,x,x
Nc1cccc2c1C(=O)N(C(=O)/C=C/c1ccc(F)cc1)C2=O,-21%,-15%,u,28µM*,u,25µM*,9.5*,10µM*,-1%,30%
CCOC(=O)C(c1ccccc1)C(Nc1ccc(F)cc1)c1ccccn1 (stereo not given),21%,-19%,-2%,1%,0%,-8%,x,x,x,x
COc1cc(C(=O)N[C@H](C(=O)NC(C)C23CC4CC(CC(C4)C2)C3)C(C)C)cc(OC)c1OC (stereo not given in full),8%,-5%,-5%,9%,0%,-18%,x,x,x,x
O=C(O)c1ccccc1NS(=O)(=O)c1ccc(N/N=C/c2cccc(O)c2O)c([N+](=O)[O-])c1,x,x,u,-27%,x,x,x,x,x,x
Cc1ccc(NC(=O)CSc2nnc3scc(-c4ccc(Cl)cc4)n23)cc1,x,0%,x,6%,u,6%,x,x,x,x
O=C(NCCc1ccccc1)C1Cc2c(-c3ccc(Cl)cc3)ccnc2O1 (stereo not given),x,x,-1%,x,x,x,x,x,x,x
COc1ccc(OC(C)C(=O)Nc2ccccc2F)cc1 (stereo not given),11%,-9%,3%,-7%,-4%,-8%,x,x,x,x
CC1=NN(c2ccccc2)C(=O)/C1=C/c1ccc(Cl)cc1,-23%,x,1.9µM*,79µM*,x,x,15*,u,5%,9%
COc1ccc(NS(=O)(=O)N2CCOCC2)cc1,8%,x,4%,-5%,x,x,x,x,x,x
COc1ccccc1NS(=O)(=O)c1cc(N)ccc1N1CCOCC1,x,x,0%,79µM*,x,x,21*,20µM*,25%,32%
Cc1sc(C(C2C(=O)CC(C)(C)CC2=O)C2C(=O)CC(C)(C)CC2=O)cc1[N+](=O)[O-],6.3µM*,-18%,4.7µM*,u,-5%,u,6.3*,4µM*,1%,2%
COC(=O)CCN1CCC2CC1c1cc(Cl)ccc12 (stereo not given),x,x,-6%,-6%,x,x,x,x,x,x
CC(=O)N1CCN(C(=S)c2ccc(-c3ccc(Cl)cc3)o2)CC1,32µM*,-13%,4.7µM*,50µM*,1%,-12%,27*,u,26%,5%
Cc1ccccc1N1C(=O)c2sc3nc4c(c(=O)n3c2C1=O)CCC4,22µM*,-6%,8.4µM*,u,u,u,20*,25µM*,u,0%
CCOc1cc(/C=C2/C(=O)ON=C2C)cc(Br)c1O,-28%,x,5%,56µM*,x,x,9.5*,233%,33%,11%
Cc1ccc(Nc2nc(-c3ccc(F)cc3)cs2)nc1,11%,x,2%,-7%,x,x,x,x,x,x
SMILES,Sfp inh,Tau fluor cs,PLK1 PBD block,VDR inh,Tau fibril FP,Tau ThT inhib,VDR confirm,VDR FP fluor,VDR bla reporter,VDR cytotox
Cc1ccc(OC2CCN(C(=O)[C@H]3O[C@@H](n4ccc(N)nc4=O)[C@H](O)[C@@H]3O)CC2)cc1,x,x,-3%,x,x,x,x,x,x,x
O=C(O)c1ccc(C=C(c2nc3ccccc3s2)c2nc3ccccc3s2)cc1,-3%,-9%,30µM*,u,-14%,u,13*,16µM*,23µM*,-25%
COc1ccc(NCc2cc3ccccc3[nH]c2=O)cc1,7%,-14%,-10%,-23%,-2%,u,x,x,x,x
O=C(O)c1ccc(S(=O)(=O)c2ccc([N+](=O)[O-])cc2[N+](=O)[O-])cc1,79µM*,x,8.4µM*,22µM*,x,x,11*,u,15%,-14%
CCOc1cc(/C=C2\N=C(C)OC2=O)cc(Cl)c1OCC(=O)OC,x,x,0%,45µM*,x,x,9.5*,u,-2%,10%
CC(=O)O[C@]1(C(C)=O)CC[C@@H]2[C@@H]3C=C(Cl)C4=CC(=O)[C@H]5C[C@@H]5[C@]4(C)[C@H]3CC[C@]21C,10%,x,x,u,x,x,x,x,x,x
N#C/C(=C\c1ccc(N2CCCCC2)o1)C(N)=O,-5%,0%,88%,-1%,9%,u,x,x,x,x
O=C(Oc1csc(=S)n1C(=O)c1ccccc1)c1ccccc1,40µM*,-25%,3µM*,u,-16%,11µM*,u,8.9µM*,-5%,14%
O=C(NC1(O)C(=O)c2ccccc2C1=O)c1ccc(C(F)(F)F)cc1,-7%,-15%,-16%,1.8µM*,u,x,4.7*,u,22%,11%
CC(C)(C)c1ccc(-n2nc(C#N)c(Cl)cc2=O)cc1,-16%,-10%,u,u,2%,u,7.9*,8.9µM*,2.6µM*,u
